# Source: PubChem BioAssay
# Some of the results follow. A number with no mark means an inactive call. Active and inactive are the calls of the source.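 Rule for the calls, unless noted: active = mean inhibition across triplicate wells above the cutoff set by the earlier primary insulin-degrading enzyme screen (cut at about 16% in these data); inactive = the rest.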
# Legend:
# [1] = molecular target: Insulin-degrading enzyme (Homo sapiens) (UniProt P14735); assay: human IDE inhibitors in live cells, confirmation, fluorescence polarization, HEK cells, FAbetaB substrate (AID 435028); conditions: FAbetaB cleavage, at 5.59 µM, stronger effect = higher value;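 note: 0% = DMSO wells and 100% = 60 µM reference IDE inhibitor Ii1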
# Insulin-degrading enzyme (Homo sapiens), sequence (P14735 whole entry, looked up): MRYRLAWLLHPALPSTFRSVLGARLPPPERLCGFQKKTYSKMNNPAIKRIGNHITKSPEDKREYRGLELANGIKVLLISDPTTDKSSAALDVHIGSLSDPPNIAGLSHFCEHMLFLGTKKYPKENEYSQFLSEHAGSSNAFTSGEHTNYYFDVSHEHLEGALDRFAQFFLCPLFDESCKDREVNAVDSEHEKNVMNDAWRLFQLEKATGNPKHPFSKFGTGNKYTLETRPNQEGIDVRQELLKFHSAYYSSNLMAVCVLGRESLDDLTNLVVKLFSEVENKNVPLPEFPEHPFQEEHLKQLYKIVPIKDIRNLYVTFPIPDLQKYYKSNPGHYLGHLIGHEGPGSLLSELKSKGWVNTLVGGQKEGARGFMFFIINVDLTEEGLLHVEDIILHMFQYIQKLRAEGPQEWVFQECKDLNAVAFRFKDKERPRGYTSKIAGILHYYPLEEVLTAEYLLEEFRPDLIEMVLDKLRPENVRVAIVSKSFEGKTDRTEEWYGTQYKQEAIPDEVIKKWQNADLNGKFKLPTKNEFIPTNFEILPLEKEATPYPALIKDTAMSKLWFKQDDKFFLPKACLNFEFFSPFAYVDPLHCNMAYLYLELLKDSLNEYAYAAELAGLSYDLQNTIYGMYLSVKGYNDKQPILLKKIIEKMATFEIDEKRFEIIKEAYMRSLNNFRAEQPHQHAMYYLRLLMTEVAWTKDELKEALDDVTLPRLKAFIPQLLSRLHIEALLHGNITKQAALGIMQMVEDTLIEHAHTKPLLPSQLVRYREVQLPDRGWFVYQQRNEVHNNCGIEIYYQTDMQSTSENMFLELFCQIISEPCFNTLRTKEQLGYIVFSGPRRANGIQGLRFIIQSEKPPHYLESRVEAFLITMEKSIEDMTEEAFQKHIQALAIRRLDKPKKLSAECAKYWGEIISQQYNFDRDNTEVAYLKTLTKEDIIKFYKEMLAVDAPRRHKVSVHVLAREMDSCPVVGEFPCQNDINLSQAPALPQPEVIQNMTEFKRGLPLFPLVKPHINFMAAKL
# [2] = cytotoxicity in HEK cells, cytotoxicity control for IDE inhibitor project, cell-based, luminescence (AID 449730; in the data active = inhibition above about 22%;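 note: 0% = vehicle wells and 100% = reference cytotoxic drug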); conditions: HEK293 cytotoxicity, ATP luminescence; at 5.59 µM; stronger effect = higher value
# [3] = molecular target: Oxytocin receptor (Homo sapiens) (UniProt P30559); assay: human OXTR agonists, confirmation, fluorescence, CHO-OTR cells, triplicate (AID 434963;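 active = mean activation above about 20% derived from the earlier single-dose screen, limit read from the data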;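 note: peak over minimum fluorescence ratio per well during a 100 second FLIPR read; 0% = DMSO alone and 100% = oxytocin high control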); conditions: Fluo-8 calcium fluorescence, agonist, at 3 µM, stronger effect = higher value
# Oxytocin receptor (Homo sapiens), sequence (P30559 whole entry, looked up): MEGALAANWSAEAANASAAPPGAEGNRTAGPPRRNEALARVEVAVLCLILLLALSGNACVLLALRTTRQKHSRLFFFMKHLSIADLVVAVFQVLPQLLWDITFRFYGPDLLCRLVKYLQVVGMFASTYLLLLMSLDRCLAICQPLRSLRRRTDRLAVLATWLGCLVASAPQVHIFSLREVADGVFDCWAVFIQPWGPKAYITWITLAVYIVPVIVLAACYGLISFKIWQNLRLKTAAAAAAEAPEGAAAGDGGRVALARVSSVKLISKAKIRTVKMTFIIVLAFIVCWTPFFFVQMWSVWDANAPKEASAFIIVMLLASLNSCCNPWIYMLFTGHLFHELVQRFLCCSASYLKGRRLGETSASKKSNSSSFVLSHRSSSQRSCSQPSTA
# [4] = molecular target: Vasopressin V1a receptor (Homo sapiens) (UniProt P37288); assay: V1a receptor agonists, calcium signal, counter-screen for OXTR agonist project, triplicate, fluorescence, CHO-V1R cells (AID 434991;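 active = mean activation over triplicate exceeds the hit threshold set in the earlier primary screen, cut at about 20% in these data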;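 note: peak over basal fluorescence ratio within a 100 second read; 0% = DMSO alone and 100% = 3 nM vasopressin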); conditions: Fluo-8 calcium fluorescence, at 3 µM, stronger effect = higher value
# Vasopressin V1a receptor (Homo sapiens), sequence (P37288 whole entry, looked up): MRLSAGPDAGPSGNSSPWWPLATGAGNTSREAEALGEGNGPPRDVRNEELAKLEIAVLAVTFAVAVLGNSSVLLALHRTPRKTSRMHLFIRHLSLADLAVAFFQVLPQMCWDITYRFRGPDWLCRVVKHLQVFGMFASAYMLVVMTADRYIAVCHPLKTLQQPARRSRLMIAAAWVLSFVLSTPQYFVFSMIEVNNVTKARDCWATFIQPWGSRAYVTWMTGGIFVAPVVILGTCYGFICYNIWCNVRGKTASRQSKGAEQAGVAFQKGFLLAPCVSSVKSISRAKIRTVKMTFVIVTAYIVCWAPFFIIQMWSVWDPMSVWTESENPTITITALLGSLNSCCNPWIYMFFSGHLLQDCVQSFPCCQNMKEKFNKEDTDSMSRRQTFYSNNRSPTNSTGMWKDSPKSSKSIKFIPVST
# [5] = molecular target: Photoreceptor-specific nuclear receptor (Homo sapiens) (UniProt Q9Y5X4); assay: NR2E3 agonist confirmation in cells, cell-based, luminescence, CHO-S two-hybrid (AID 624378;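 active = average inhibition above a cutoff equal to the mean inhibition of all tested compounds plus one SD, cut at about 70% in these data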;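 note: 0% = DMSO in NR2E3 cells and 100% = DMSO in cells lacking NR2E3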); conditions: CHO-S mammalian two-hybrid NR2E3-NCOR, luciferase luminescence; at 3.98 µM; stronger effect = higher value
# Photoreceptor-specific nuclear receptor (Homo sapiens), sequence (Q9Y5X4 whole entry, looked up, the tested form may be a part): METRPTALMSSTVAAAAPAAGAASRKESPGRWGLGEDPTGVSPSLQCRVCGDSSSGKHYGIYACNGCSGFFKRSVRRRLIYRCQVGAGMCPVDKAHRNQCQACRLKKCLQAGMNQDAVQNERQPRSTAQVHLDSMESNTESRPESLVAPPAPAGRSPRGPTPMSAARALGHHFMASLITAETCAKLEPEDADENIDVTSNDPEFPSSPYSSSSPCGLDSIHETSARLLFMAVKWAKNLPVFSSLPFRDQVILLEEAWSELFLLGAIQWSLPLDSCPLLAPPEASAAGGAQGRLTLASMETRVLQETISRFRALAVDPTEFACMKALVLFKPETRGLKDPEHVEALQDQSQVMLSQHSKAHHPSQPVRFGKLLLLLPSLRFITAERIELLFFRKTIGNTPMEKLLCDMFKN
# [6] = GAL4-VP16 reporter modulators, confirmation, counter-screen for NR2E3 agonist project, cell-based, luminescence, CHO-S, high throughput (AID 624379;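 active = mean inhibition above a cutoff equal to the average over all tested compounds plus one standard deviation, cut at about 70% in these data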;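 note: luciferase from a UAS reporter driven by GAL4-VP16 transactivation; 0% = DMSO with VP16-transfected cells and 100% = DMSO with cells lacking VP16; higher means less reporter light so more repression of VP16 activity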); conditions: CHO-S GAL4-VP16 luciferase reporter, at 3.98 µM, stronger effect = higher value
compound,measurement,setting,value
NC(=O)c1c(Nc2nc3c(F)cccc3s2)sc2c1CCCC2,inhibition,[1],12.7%
same,inhibition,[2],5.16%
O=C(Nc1ccc(Cl)c(Cl)c1)N1CC=C(c2ccccc2)CC1,inhibition,[1],4.7%
same,inhibition,[2],8.42%
COc1cc(/C=C2/SC(=S)N(Cc3ccccc3)C2=O)cc(OC)c1O,activation,[3],29.3% (active)
same,activation,[4],38.2% (active)
same,inhibition,[1],142% (active)
same,inhibition,[2],19.6%
CCN1CCCC1CNc1ncnc2c1[nH]c1ccc(F)cc12 (stereo not drawn),inhibition,[1],3.64%
same,inhibition,[2],8.81%
Cc1c(-c2cccc(Cl)c2)nc2ccccc2c1C(=O)OCC(=O)N(C)C1CCS(=O)(=O)C1 (stereo not drawn),inhibition,[1],16.9% (active)
same,inhibition,[2],14.1%
CCCC(=O)Nc1c(O)c2ccccc2[nH]c1=O,inhibition,[1],2.78%
same,inhibition,[2],9.27%
Cc1nn(C)cc1C(=O)c1ccccc1,inhibition,[1],3.52%
same,inhibition,[2],5.03%
O=C(/C=C/c1ccc(OCc2c(F)cccc2Cl)cc1)N1CCOCC1,inhibition,[1],12.4%
same,inhibition,[2],67.9% (active)
O=C(CCc1ccc(S(=O)(=O)N2CCOCC2)cc1)Nc1ccc2ccccc2c1,inhibition,[1],8.6%
same,inhibition,[2],13.4%
CCN1/C(=C/c2ccc3ccc(C)cc3[n+]2CC)Sc2ccccc21,inhibition,[1],55.5% (active)
same,inhibition,[2],107% (active)
COc1ccc(NS(=O)(=O)c2ccc(Oc3c(C#N)cccc3C#N)cc2)cc1,activation,[3],17.5%
same,activation,[4],13.7%
same,inhibition,[5],94.9% (active)
same,inhibition,[6],88% (active)
COc1cc(/C=C(\C#N)c2nc3ccccc3[nH]2)ccc1O,inhibition,[1],134% (active)
same,inhibition,[2],21.9%
